# The list is not random: actives were taken first. Their share in the collection is about 7.4%.
# FLuc modulator – firefly luciferase modulation, counter-screen for miR-21 project; P08659; purified FLuc, Km substrates, luminescence inhibition; Potency, µM (top dose mostly 57.5 µM), actives largely listed as inhibitors; hit rate 6.9% among 360,000; AID 588342; also: nearly all actives have a fitted effect of over 55% in size
# Target sequence (P08659 whole entry, looked up): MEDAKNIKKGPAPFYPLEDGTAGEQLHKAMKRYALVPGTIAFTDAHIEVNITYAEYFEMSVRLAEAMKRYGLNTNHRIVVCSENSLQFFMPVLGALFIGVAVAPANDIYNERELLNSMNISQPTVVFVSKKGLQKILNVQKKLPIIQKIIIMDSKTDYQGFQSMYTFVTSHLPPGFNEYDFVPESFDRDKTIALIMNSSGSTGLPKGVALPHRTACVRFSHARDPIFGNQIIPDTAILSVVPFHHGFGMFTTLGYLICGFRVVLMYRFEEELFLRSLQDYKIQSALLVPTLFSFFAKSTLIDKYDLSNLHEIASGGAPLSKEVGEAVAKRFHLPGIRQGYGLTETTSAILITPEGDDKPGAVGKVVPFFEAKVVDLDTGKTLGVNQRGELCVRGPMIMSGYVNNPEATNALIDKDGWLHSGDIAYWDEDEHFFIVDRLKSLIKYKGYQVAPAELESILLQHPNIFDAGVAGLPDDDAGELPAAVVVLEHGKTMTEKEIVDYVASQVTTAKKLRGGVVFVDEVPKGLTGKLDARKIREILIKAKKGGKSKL
#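 Biochemical qHTS of compounds, final roughly 60 µM downward over six points, against 10 nM purified firefly luciferase using Km concentrations of substrates (10 uM D-luciferin, 10 uM ATP) in Tris acetate pH 7.5 buffer; luminescence output.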
# Rab9 promoter act – activators of Rab9 promoter; Huh7 Rab9 promoter-luciferase reporter, luminescence, 24 h; Potency, µM (top dose mostly 9.22 µM), actives largely listed as activators; hit rate 2.8% among 320,000; AID 485297; also: nearly all actives have a fitted effect of over 60% in size
#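 Cells were plated at 1500 per well in reduced-serum medium with 10% FBS and left 2 h. Compound in DMSO was then added for 24 h at 37 °C. Reporter signal was read by luminescence after 10 min with luciferase detection reagent.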
# ELG1 genotox – genotoxicity induction in ELG1-luciferase HEK293T cells; HEK293T ELG1-luciferase reporter, luminescence, 16 h; Potency, µM (titrated, usually from 46 µM), actives largely listed as activators; hit rate 1.3% among 330,000; also: nearly all actives have a fitted effect of over 60% in size
#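 Quantitative HTS format in 1536-well plates. HEK293T ELG1-luciferase reporter cells receive test compound and are incubated 16 hr at 37 °C, 5% CO2; ONE-Glo added, 30 min room temperature, then luminescence read.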
# NPC1 prom act – NPC1 promoter activation; Huh7 NPC1 promoter luciferase reporter, 24 h; hit rate 2.4% among 320,000; Potency, µM (highest dose often 9.22 µM), actives largely listed as activators; also: nearly all actives have a fitted effect of over 60% in size
#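 Cells: Huh7 expressing luciferase under the NPC1 promoter, 1500/well. Seeded 2 h, compound added, incubated 24 h at 37 °C. Luciferase reagent, 10 min ambient, then luminescence.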
# SMN2 splice up – increases expression of the SMN2 splice variant | hit rate 2.8% among 210,000 | AID 1458 | HEK293 SMN2-luciferase splicing reporter, luminescence, 30-36 h | Potency, µM (titrated, usually from 46.1 µM), actives largely listed as activators; also: nearly all actives have a fitted effect of over 55% in size
#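 HEK293 cells carry an SMN2 […]–luciferase reporter in which exon 7 inclusion puts luciferase in frame. Cells were plated 10-12 h before compound addition, then incubated 30-36 h at 37C. ONE-Glo luminescence was read; sodium butyrate at 4.5 mM final served as control.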
# Luc counter – blocks Kinase-Glo luciferase, a counter-screen artifact; Q27757; Kinase-Glo luciferase, ATP luminescence, 8 min; Potency, µM (series often up to 38.3 µM), usual class: inhibitors; hit rate 0.28% among 200,000; AID 1379; also: nearly all actives have a fitted effect of over 60% in size
#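 Substrate mix (final 50 mM imidazole pH 7.2, 50 mM KCl, 7 mM MgCl2, 10 uM ATP, 0.01% Tween 20, 0.05% BSA) plus pin-tool compound, then Kinase-Glo detection mix; 8 min ambient, luminescence read.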
# Numbers stand for hits; i = inactive; ? = inconclusive; nt = no result given; [ ] = another dose, or the depositor's remark. Calls follow the shape of the dose curve; as a rule, active = well fitted curve in the direction sought with a large enough effect; inconclusive = small, poorly fitted or top-dose-only effect, or another doubt; inactive = no such curve, though single readings can be large; an effect the other way counts as inactive or inconclusive.
SMILES,FLuc modulator,Rab9 promoter act,ELG1 genotox,NPC1 prom act,SMN2 splice up,Luc counter
O=c1oc2ccccc2cc1-c1nc2c(s1)CCCC2,0.15µM,0.4µM,?,?,1µM,11µM
COc1cc(O)ccc1-c1nc2cc(C)ccn2c1Nc1ccccc1C,i,nt,nt,nt,?,nt
CNC(=O)c1c(Br)cnn1-c1ccc(C)cc1,7.6µM,3.2µM,?,2.8µM,nt,i
Cc1ccc2c(COC(=O)c3ccccc3F)cc(=O)oc2c1,0.19µM,?,2.1µM,?,nt,nt
COc1ccc(/C(C#N)=C/c2ccccn2)cc1,4.78µM,1.41µM,?,2µM,nt,nt
COc1ccc(C2=NN(CN3C(=O)C(=O)c4ccccc43)C(c3ccc(OC)cc3)C2)cc1 (stereo not given),?,3.5µM,?,?,10µM,i
COc1ccc(C2=Nn3c(nnc3-c3cc(C)[nH]n3)SC2)cc1,i,i,21µM,i,nt,nt
Cc1ccc(-c2cc(C(=O)O)c3sc(N4CCCCC4)nc3n2)cc1,24µM,i,i,i,i,i
COc1ccc(/C=C2\N=C(c3ccccc3Cl)NC2=O)cc1,1.7µM,i,i,i,nt,nt
COc1cc(OC)cc(C(=O)c2c(C)c(C#N)c3ccccn23)c1,i,i,i,i,nt,nt
O=C(CC(Nc1ccccc1Cl)C(=O)OCC(=O)c1cccs1)c1ccccc1 (stereo not given),i,i,?,i,i,i
Cn1c(COc2ccc(C(=O)O)cc2)nc2ccccc21,i,i[1.84 µM],i,i,nt,nt
CCCCN(C)CCNC(=O)c1cc(=O)[nH]c2ccc(S(=O)(=O)N3CCCCCC3)cc12,i,nt,nt,nt,nt,nt
COC(=O)c1ccccc1NC(=O)c1ncoc1-c1ccco1,i,nt,nt,nt,nt,nt
Cc1ccc(C)c(Nc2c(F)c(F)c(F)c(F)c2C(=O)O)c1,15.1µM,i,i,i,i,i
Cc1ccc(N2Cc3ccccc3C2=S)cc1,4.78µM,2.51µM,i,2.82µM,11.2µM,i
CC1=C(C(N)=O)C(c2ccc(C)cc2)n2nc(SCc3ccccc3)nc2N1 (stereo not given),i,nt,nt,nt,i,nt
COc1cccc(Nc2ncc3nc(C)c(=O)n(CCC#N)c3n2)c1,nt,nt,nt,nt,i,i
O=C(NCC(c1ccc2c(c1)OCO2)N1CCN(c2ccccc2)CC1)C(=O)Nc1ccccc1 (stereo not given),i,nt,nt,nt,nt,nt
CCc1ccc(NC(=O)/C(C#N)=C/c2cn(CC(=O)O)c3ccccc23)cc1,?,i,i,i,i,i
CCCCC/C=C\C/C=C\CCCCCCCC(=O)NCCCC(=O)O,nt,nt,nt,nt,i,i
O=c1oc(-c2ccc([N+](=O)[O-])cc2)nc2ccccc12,i,i,i,i,i,i
CC(C)[C@@H](CO)NC(=O)c1ccc2c3n(nc2c1)-c1ccc(Cl)cc1CO3,8.5µM,1.1µM,?,1.4µM,nt,nt
COCCNC(=O)c1cc2c(s1)-c1ccc(Cl)cc1SC2,6µM,2.2µM,?,2.5µM,nt,nt
CC(/C=N/NC(=O)c1ccc(Cn2cc([N+](=O)[O-])cn2)o1)=C\c1ccccc1,2.4µM,i[1.84 µM],i,?,nt,nt
SMILES,FLuc modulator,Rab9 promoter act,ELG1 genotox,NPC1 prom act,SMN2 splice up,Luc counter
Cc1ccc(Cl)cc1NC(=O)Nc1cn(CC(C)C)c(=O)c2ccccc12,i,nt,nt,nt,i,nt
Cc1cccc(Cn2ccc(NC(=O)c3ccc4c(c3)OCO4)n2)c1,17µM,i,i,i,i,i
N/C(=C/C(=O)c1ccccc1O)C(F)(F)F,?,i,i,i,i,i
C#C[C@]1(O)CC[C@H]2[C@H]3CCC4=Cc5oncc5C[C@]4(C)[C@@H]3CC[C@]21C,nt,nt,nt,nt,nt,i
CCOc1ccc(NC(=O)CN2C(=O)C3(SCC(=O)N3c3ccc(F)cc3)c3ccccc32)cc1 (stereo not given),i,nt,nt,nt,nt,nt
CCS(=O)(=O)N1CCN(c2nc(-c3ccccc3)cs2)CC1,19µM,i,?,i,i,i
COc1ccc(-c2cc(-c3cc(F)ccc3O)[nH]n2)cc1OC,8.49µM,3.98µM,?,3.16µM,?,i
Cc1ccc(Nc2c(-c3ccc(C)o3)nc3cnccn23)cc1,i,i,?,i,i,i
Cn1cccc1C(=O)OCC(=O)NCc1ccc2c(c1)OCO2,nt,i,i,i,nt,nt
S=C(c1ccc(-c2ccccc2Cl)o1)N1CCOCC1,11µM,?,13µM,?,32µM,i
Cc1csc(=S)n1-c1ccccc1,i,i,i,i,i,i
COc1ccc(CN2C(=O)C(NC(=O)c3ccccc3C)(C(F)(F)F)N=C2c2ccccc2)cc1 (stereo not given),i,nt,nt,nt,?,nt
CCc1ccc(CCC(=O)Nc2ccccc2C(=O)O)o1,19µM,?,?,?,?,i
N#Cc1c(/N=C/c2ccc(Br)s2)sc2c1CCC2,1.9µM,?,?,?,7.94µM,i
CNC(=O)COC(=O)/C=C/c1cn(-c2ccccc2)nc1-c1ccc(C)o1,15.1µM,i,i,i,nt,nt
CCOc1ccc(NC(=O)CCc2nc3cccnc3n2Cc2ccc(OC)cc2)cc1,i,nt,nt,nt,i,nt
Cc1ccc2nc(-c3ccc(N4C(=N)SC5CS(=O)(=O)CC54)cc3)sc2c1 (stereo not given),8.5µM,2.8µM,?,?,nt,nt
Cc1cccc(C)c1OCc1cc(C(=O)N2CCN(c3ccc(F)cc3)CC2)no1,3.38µM,1.12µM,?,0.631µM,nt,nt
O=C(NNc1c2ccccc2nc2ccccc12)c1ccc(O)cc1O,13µM,i,i,i,i,i
O=C(CSc1nc2ccccc2[nH]1)NCc1ccccc1,i,i,i,i,nt,nt
COC(=O)c1c(-c2cccc(C)c2)csc1NC(=O)C1CCCO1 (stereo not given),?,i,i,i,i,i
CC(C)(C)c1ccc(C(=O)OC/C(O)=C(\C#N)c2nc3ccccc3s2)cc1,i,i,i,i,i,i
COc1cccc(CNC(=O)c2ccc3c(c2)nc2n3CCOC2)c1OC,i,nt,nt,nt,nt,nt
CC(=O)c1cccc(NC(=O)CSc2ncc3c(n2)-c2cc(Cl)ccc2N(Cc2ccccc2)S3(=O)=O)c1,i,nt,nt,nt,nt,nt
CCc1nc(Nc2cccc(O)c2)c2oc3ccccc3c2n1,19µM,i,i,i,nt,nt
SMILES,FLuc modulator,Rab9 promoter act,ELG1 genotox,NPC1 prom act,SMN2 splice up,Luc counter
CCOc1ccc(NC(=O)CN2CCN(c3ccc(Cl)cc3)CC2)cc1,i,nt,nt,nt,nt,nt
Cc1cccc(NC(=O)C(NS(=O)(=O)c2ccc3c(c2)oc(=O)n3C)C(C)C)c1 (stereo not given),i,nt,nt,nt,i,nt
COc1cc(C)ccc1OCc1cc(C(=O)N2CCCCCCC2)no1,21µM,4.5µM,?,?,nt,nt
CC(C)(C)c1ccc(COC(=O)Nc2ccc(F)cc2)cc1,i,i,i,i,?,i
COc1ccc(-c2csc(NC(C)=O)n2)cc1OC,i[2.3 µM],i,i,i,i,i
Clc1cccc(Cl)c1-c1noc(-c2ccno2)n1,i,i,i,i,nt,nt
Cc1noc(C)c1COc1ccccc1C(=O)N1CCN(S(=O)(=O)c2ccccc2F)CC1,i,i,23µM,i,nt,nt
O=C(Nc1ccccc1)c1ccc(-c2ccc(Br)cc2)o1,6µM,i,?,i,?,i
COc1ccc(OCC(=O)NCC2(N3CCN(C)CC3)CCCCC2)cc1,i,nt,nt,nt,nt,nt
